Experiment [1] has as its target Lysosomal acid glucosylceramidase (Homo sapiens) (UniProt P04062). Briefly: Glucocerebrosidase-p2 (AID 348; in the data active means potency below about 10 µM; further: potency means the concentration at half of the fitted maximal effect). The note with it: purified GBA, blue fluorogenic substrate, 40 min. Summed up: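 Normal human glucocerebrosidase (0.2 nM) with blue fluorogenic substrate (80 uM final) in citrate/phosphate pH 5.9 with 10mM sodium taurocholate, 0.01% tween-20; 40 min RT, NaOH/glycine stop; fluorescence Ex 365/Em 440; AC50 from a titration from 0.6 nM upwards.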

A short description of experiment [2]: AP1 Signaling Pathway (AID 357). Further: on the % scale 0 is the no-effect control and ±100 the full control effect. The note with it: ME-180 AP-1-bla reporter, EGF-induced, beta-lactamase ratio, 5 h; at 7.69 µM (top of the series) unless noted. Summed up: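 AP-1-bla ME-180 cells, Opti-MEM + 0.5% dialyzed FBS, plated overnight 37 °C. Cpd titration + EC50 EGF, 5 h 37 °C. CCF4 2.5 h RT; ex 405, em 460/530 ratio → %activity, AC50.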
Experiment [3] is described as follows: NFAT Signaling Pathway (AID 444).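 Further: carbachol stimulus at about its EC50 of 1 µM final; on the % scale 0 is the no-effect control and ±100 the full control effect.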 The following applies: Jurkat NFAT-bla M1, carbachol, beta-lactamase ratio, 5 h; at 7.69 µM (top of the series) unless noted. Summed up: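 Read-out: CCF4 FRET ratio (460 nm/530 nm) after 1 h RT dye loading, used for %activity and AC50 from titration series. Cells: Jurkat NFAT-β-lactamase/M1 line, treated with compound plus 1 uM carbachol for 5 h, 37 °C.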

Experiment [4] in a line: Stat Signaling Pathway (AID 446).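 Further: ME-180 cervical cancer cells given 40 pM IL-6 alongside compound; SIE-controlled beta-lactamase reporter measured as 460/530 nm FRET emission ratio; on the % scale 0 is the no-effect control and ±100 the full control effect.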 The following applies: ME-180 (cervical carcinoma) SIE beta-lactamase reporter, IL-6 stimulated, 5 h; at 7.69 µM (top of the series) unless noted. Summed up:
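FRET read-out (405 nm excitation, 460/530 nm emission) of a beta-lactamase reporter under a STAT-inducible element in ME-180 cervical carcinoma cells. Cells with compound receive 40 pM IL-6 for 5 h. Values are normalised to AC90 stimulation and AC90 JAK-inhibitor controls.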

Experiment [5] addresses Glucocorticoid receptor (Homo sapiens) (UniProt P04150). Briefly: GR-EFC Redistribution (AID 451; calls by dose curve; further: potency means the concentration at half of the fitted maximal effect). The following applies: CHO-K1 GR-EFC translocation, beta-gal luminescence, 2 h. Summed up: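 Translocation of GR-ED fusion to nuclear EA restores b-gal, read by luminescence after 1 h room-temperature detection. Engineered CHO-K1 biosensor cells, 1,000/well, exposed 2 h at 37 C to titrations up to 46 uM final.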

For experiment [6], the target named is Mitogen-activated protein kinase 10 (Mus musculus) (UniProt Q61831). Briefly: JNK3 AlphaScreen Assay (AID 530).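 Further: kinase came from lysate of stimulated human HepG2 cells; signal reports phosphorylation of biotinylated GST-cJun 1-79 at Ser73 with 10 µM ATP; on the % scale 0 is the no-effect control and ±100 the full control effect.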 The following applies: JNK3 lysate, c-Jun phosphorylation; series mostly up to 57.1 µM. Summed up: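 Kinase buffer: 20 mM Tris-HCl pH 7.6, 10 mM MgCl2, 1 mM DTT, 0.1 mM Na3VO4, 0.01% Tween-20; ATP 10 uM. Substrate biotin-GST-cJun(1-79), enzyme from activated HepG2 lysates. Detection by Ser73 phospho-antibody AlphaScreen.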

The target of experiment [7] is 3',5'-cyclic-AMP phosphodiesterase 4B (Homo sapiens) (UniProt Q07343). Briefly: qHTS Assay for Inhibitors of PDE-IV (AID 607; active means well fitted activation curve with a large enough effect in the main read-out, with a control signal flat, not every such curve was filed as active; further: % of control where 0% means no effect). The following applies: HEK293 ACTOne CNG channel cells, membrane potential fluorescence; series mostly up to 22.9 µM. Summed up:
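Cell-based read-out of cAMP via a modified cyclic nucleotide-gated channel and membrane potential dye (535/590 nm) in HEK293 cells expressing PDE4 endogenously. Compounds tested up to 22.9 uM final; 100 uM RO 20-1724 reference.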
In general terms: In qHTS, concentration-response curves come from the screen itself.

Experiment [8] is described as follows: qHTS Assay for Lipid Storage Modulators (AID 1519; calls by dose curve). The following applies: Drosophila S3 cells, BODIPY lipid droplet/cell ratio, laser cytometry, cells loaded with oleic acid; for activity change, negative = inhibition: at 57.5 µM (top of the series). The method in brief: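 Cells seeded at 5,000 per well were treated with compounds over a concentration series and loaded with oleic acid (400 uM, as added). Lipid droplet fluorescence (488 nm excitation, 500-530 nm channel) was read by laser-scanning cytometry and normalized to 20 uM Triacsin C.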

Experiment [9] in a line: Primary qHTS for small molecule stabilizers of the endoplasmic reticulum resident proteome: Secreted ER Calcium Modulated Protein (SERCaMP) assay (AID 1508630; active means well fitted curve in the direction sought with a large enough effect; an effect the other way counts as inactive or inconclusive; further: on the % scale 0 is the no-effect control and ±100 the full control effect). The note with it: SH-SY5Y GLuc-SERCaMP (Gaussia luciferase released on ER calcium loss) secretion, thapsigargin, luminescence; series mostly up to 38.4 µM. Summed up:
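The SH-SY5Y reporter protocol was run at 3 concentrations up to 38.3 uM (primary) or 11 concentrations (follow-up): 16 h compound, 100 nM thapsigargin for 4 h, then extracellular luciferase luminescence.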

Experiment [10] has as its target Cytochrome P450 3A4 (Homo sapiens) (UniProt P08684). Briefly: qHTS Assay for Activators of Cytochrome P450 3A4 (AID 885; active means well fitted curve in the direction sought with a large enough effect; an effect the other way counts as inactive or inconclusive; further: nearly all actives have a fitted effect of over 65% in size; further: potency means the concentration at half of the fitted maximal effect). The following applies: recombinant CYP3A4, Luciferin-PPXE luminescence, 60 min; series mostly up to 57.1 µM. Summed up:
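Luminescent readout of luciferin formed from 25 uM Luciferin-PPXE (KM level) by 20 nM CYP3A4 in 200 mM KPO4, with 60 min NADPH-driven reaction at room temperature after 10 min compound exposure. Ketoconazole (57 uM) defined 100% inhibition.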

For experiment [11] the target is unchanged. Briefly: qHTS Assay for Inhibitors and Substrates of Cytochrome P450 3A4 (AID 884; active means well fitted curve in the direction sought with a large enough effect; an effect the other way counts as inactive or inconclusive; further: on the % scale 0 is the no-effect control and ±100 the full control effect; nearly all actives have a fitted effect of over 50% in size). The following applies: recombinant CYP3A4, Luciferin-PPXE luminescence; series mostly up to 57.1 µM. The method in brief: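 Luminescent readout of luciferin produced by CYP3A4 (20 nM) dealkylation of Luciferin-PPXE, 25 uM (its KM). NADPH-driven reaction ran 60 min at RT after 10 min compound preincubation; data scaled to 57 uM ketoconazole as 100% inhibition.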

The mark [12] stands for this setting: measured here: cell count channel max response.
The mark [13] stands for this setting: measured here: lipid channel max response.

Records with an inconclusive call do not appear. Activity calls are given as the source filed them. Unless noted, the call rests on the fitted dose curve; in most records, active means well fitted curve in either direction with a large enough effect (not every such curve was filed as active); inconclusive means small, poorly fitted or top-dose-only effect, or another doubt; inactive means flat fitted curve, though single readings scatter.

Sequence of Glucocorticoid receptor (Homo sapiens) (P04150 whole entry, looked up, the tested form may be a part): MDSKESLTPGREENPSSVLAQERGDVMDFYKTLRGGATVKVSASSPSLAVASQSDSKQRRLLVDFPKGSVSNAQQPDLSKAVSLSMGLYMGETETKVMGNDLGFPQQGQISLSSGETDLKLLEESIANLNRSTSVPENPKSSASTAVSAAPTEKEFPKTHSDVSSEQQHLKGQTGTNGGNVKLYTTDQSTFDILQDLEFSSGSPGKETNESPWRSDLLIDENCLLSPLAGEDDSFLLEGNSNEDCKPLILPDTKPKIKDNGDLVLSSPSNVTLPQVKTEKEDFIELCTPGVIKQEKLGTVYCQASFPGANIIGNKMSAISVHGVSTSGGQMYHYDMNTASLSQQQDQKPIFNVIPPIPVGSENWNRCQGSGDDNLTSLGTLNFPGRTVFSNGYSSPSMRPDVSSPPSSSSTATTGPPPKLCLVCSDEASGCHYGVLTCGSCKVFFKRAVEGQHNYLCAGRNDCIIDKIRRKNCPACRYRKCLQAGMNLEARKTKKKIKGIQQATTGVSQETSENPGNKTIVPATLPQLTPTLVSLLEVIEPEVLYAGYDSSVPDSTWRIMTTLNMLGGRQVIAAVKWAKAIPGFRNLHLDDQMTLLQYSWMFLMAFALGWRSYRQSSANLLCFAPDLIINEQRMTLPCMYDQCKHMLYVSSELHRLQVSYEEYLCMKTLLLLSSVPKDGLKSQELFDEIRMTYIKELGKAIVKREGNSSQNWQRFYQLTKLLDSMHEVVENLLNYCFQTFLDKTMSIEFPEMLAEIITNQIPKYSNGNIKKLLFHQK
Sequence of 3',5'-cyclic-AMP phosphodiesterase 4B (Homo sapiens) (Q07343 whole entry, looked up): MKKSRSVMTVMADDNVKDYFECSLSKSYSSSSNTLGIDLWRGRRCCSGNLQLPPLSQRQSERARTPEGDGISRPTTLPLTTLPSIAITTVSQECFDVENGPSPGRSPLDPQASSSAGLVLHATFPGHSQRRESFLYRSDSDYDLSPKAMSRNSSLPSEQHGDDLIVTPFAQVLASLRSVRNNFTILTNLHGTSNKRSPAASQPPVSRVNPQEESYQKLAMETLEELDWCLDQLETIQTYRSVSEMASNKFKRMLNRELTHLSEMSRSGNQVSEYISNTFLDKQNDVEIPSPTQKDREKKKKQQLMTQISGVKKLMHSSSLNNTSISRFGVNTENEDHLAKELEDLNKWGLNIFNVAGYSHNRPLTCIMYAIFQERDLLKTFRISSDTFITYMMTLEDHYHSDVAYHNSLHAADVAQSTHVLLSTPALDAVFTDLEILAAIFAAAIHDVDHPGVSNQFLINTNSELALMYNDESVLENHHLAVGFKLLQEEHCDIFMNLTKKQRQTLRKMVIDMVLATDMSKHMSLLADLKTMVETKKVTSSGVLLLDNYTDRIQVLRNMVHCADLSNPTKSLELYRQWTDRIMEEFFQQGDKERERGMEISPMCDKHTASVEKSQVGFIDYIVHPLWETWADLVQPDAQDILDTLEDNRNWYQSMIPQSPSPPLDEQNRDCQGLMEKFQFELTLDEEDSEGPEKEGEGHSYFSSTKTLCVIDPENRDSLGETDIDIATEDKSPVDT
Sequence of Lysosomal acid glucosylceramidase (Homo sapiens) (P04062 whole entry, looked up): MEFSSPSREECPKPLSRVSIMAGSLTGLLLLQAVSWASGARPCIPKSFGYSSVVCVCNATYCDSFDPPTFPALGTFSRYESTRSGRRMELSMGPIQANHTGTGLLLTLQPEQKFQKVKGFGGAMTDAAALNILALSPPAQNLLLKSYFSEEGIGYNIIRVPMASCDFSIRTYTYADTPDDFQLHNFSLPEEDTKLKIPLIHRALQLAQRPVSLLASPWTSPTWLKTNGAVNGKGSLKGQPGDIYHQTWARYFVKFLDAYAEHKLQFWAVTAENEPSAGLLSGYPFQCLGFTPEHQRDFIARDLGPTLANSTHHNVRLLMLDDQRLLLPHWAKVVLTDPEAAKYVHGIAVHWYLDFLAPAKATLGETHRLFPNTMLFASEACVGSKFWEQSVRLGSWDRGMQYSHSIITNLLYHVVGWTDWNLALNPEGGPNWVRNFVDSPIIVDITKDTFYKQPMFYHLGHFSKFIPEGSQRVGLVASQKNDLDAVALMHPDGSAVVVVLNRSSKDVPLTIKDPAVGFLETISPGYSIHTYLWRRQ
Sequence of Cytochrome P450 3A4 (Homo sapiens) (P08684 whole entry, looked up): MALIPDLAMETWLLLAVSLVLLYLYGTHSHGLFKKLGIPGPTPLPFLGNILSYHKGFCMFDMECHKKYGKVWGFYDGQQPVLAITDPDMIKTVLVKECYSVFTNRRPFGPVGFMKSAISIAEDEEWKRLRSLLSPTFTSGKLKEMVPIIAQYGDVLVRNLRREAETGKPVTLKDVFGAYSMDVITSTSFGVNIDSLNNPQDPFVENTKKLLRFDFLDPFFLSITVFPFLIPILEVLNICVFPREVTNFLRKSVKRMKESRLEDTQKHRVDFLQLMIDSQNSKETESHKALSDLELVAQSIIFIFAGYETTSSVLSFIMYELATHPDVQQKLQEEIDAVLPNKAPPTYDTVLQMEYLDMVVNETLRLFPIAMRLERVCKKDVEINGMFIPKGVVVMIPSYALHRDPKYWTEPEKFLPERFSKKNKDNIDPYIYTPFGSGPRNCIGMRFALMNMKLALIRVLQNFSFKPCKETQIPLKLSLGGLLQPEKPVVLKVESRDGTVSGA

For `COC(=O)N1CCC[C@@]2(CCN(Cc3cc(C(F)(F)F)cc(C(F)(F)F)c3)C2)C1`, the Potency in experiment [1] was > 11.4 µM (inactive); in experiment [5] it was > 46 µM (inactive). The figures for the activity change, negative = inhibition in [2], in experiment [3] and in experiment [8] were -12.5% (inactive), 9.2% (inactive) and -1.37% (inactive), respectively. The activity, negative = inhibition in [4] was -8.1% (inactive). The Potency entry in [6] and in [7] was “inactive” throughout. The results for the max response in experiment [8] (setting [12]) and in [8] (setting [13]) were 12.3% and 14.8%, respectively. Moreover, the result in experiment [9] was inactive.

In the case of `Cc1noc(C)c1C(=O)N1CCC[C@@]2(CCN(C(=O)Nc3ccccc3)C2)C1`, the Potency in experiment [1] was > 11.4 µM (inactive); in [5] it was > 46 µM (inactive). In addition, the activity change, negative = inhibition in experiment [2] is -22.6% (inactive); in [3], 19.8% (inactive); in experiment [8] it was 3.24% (inactive). The activity, negative = inhibition in experiment [4] is -2.21% (inactive). In addition, the Potency entry in experiment [6], in experiment [7] and in experiment [10] was “inactive” each time. Also, the max response in [8] (setting [12]) worked out at 3.75%; in [8] (setting [13]), 7.38%. For the same compound, the result in experiment [9] was inactive.

For `COc1ccc(NC(=O)N2CC[C@@]3(CCCN(C(C)=O)C3)C2)cc1`, the Potency in [1] was > 11.4 µM (inactive); in experiment [5], > 46 µM (inactive). Besides, the activity change, negative = inhibition in experiment [2] was -3.83% (inactive); in experiment [3], 13.8% (inactive); in experiment [8] it was 5.28% (inactive). Moreover, the activity, negative = inhibition in [4] was 6.12% (inactive). The Potency entry in [6] and in experiment [7] was “inactive” throughout. For the same compound, the max response in experiment [8] (setting [12]) turned out to be 4.36%; in experiment [8] (setting [13]), 12%. Moreover, the outcome in experiment [9] was inactive.

For `Cc1noc(C)c1C(=O)N1CCC2(CC1)CCN(c1ncccn1)CC2`, the values for the Potency in [1] and in experiment [5] were > 11.4 µM (inactive) and > 46 µM (inactive), respectively. Further, the activity change, negative = inhibition is 16.2% (inactive) in experiment [2], 5.74% (inactive) in experiment [3] and 5.54% (inactive) in [8]. Further, the activity, negative = inhibition in experiment [4] is 3.32% (inactive). Also, the Potency result in experiment [6] and in experiment [7] was “inactive” in each case. Also, the max response in [8] (setting [12]) was found to be 6.46%; in experiment [8] (setting [13]), 13.5%. The outcome in experiment [9] was inactive.

Regarding `Cc1noc(C)c1C(=O)N1CCC[C@@]2(CCN(C(c3ccccc3)c3ccccc3)C2)C1`, the results for the Potency in experiment [1] and in experiment [5] were > 11.4 µM (inactive) and > 46 µM (inactive), respectively. Moreover, the activity change, negative = inhibition is -7.96% (inactive) in experiment [2], -12.7% (inactive) in experiment [3] and 2.35% (inactive) in experiment [8]. Also, the activity, negative = inhibition in [4] is -6.89% (inactive). The Potency entry in [6] and in experiment [7] was “inactive” each time. Besides, the max response was 12.4% in experiment [8] (setting [12]) and 16.6% in experiment [8] (setting [13]). In addition, the outcome in experiment [9] was inactive.

Consider `COCC(=O)N1CCC2(CC1)CCN(c1ccccc1)CC2`, for which the Potency was > 11.4 µM (inactive) in experiment [1] and > 46 µM (inactive) in [5]. In addition, the activity change, negative = inhibition is -2.33% (inactive) in experiment [2], 15.9% (inactive) in experiment [3] and -1.96% (inactive) in [8]. In addition, the activity, negative = inhibition in experiment [4] is -2.7% (inactive). The Potency result in experiment [6] and in [7] was “inactive” throughout. Besides, the results for the max response in [8] (setting [12]) and in experiment [8] (setting [13]) were 4.08% and 3.97%, respectively. Besides, the result in experiment [9] was inactive.

Take `O=C(c1cccc(F)c1)N1CCC2(CC1)CN(c1ncccn1)C2`: the Potency in experiment [1] is > 11.4 µM (inactive); in experiment [5], > 46 µM (inactive); in experiment [10], 25.1 µM (active). The activity change, negative = inhibition in experiment [2] is 1.82% (inactive); in [3], -6.5% (inactive); in experiment [8] it was 1.3% (inactive). The activity, negative = inhibition in experiment [4] is -6.7% (inactive). Further, the Potency entry in [6], in [7] and in experiment [11] was “inactive” each time. Also, the values for the max response in experiment [8] (setting [12]) and in [8] (setting [13]) were 1.53% and 3.53%, respectively. In experiment [9], the result was inactive.

The values above are taken from PubChem BioAssay (NCATS).
